AMA1-RON2 inh: AMA1-RON2 (P. falciparum) interaction inhibition; AlphaScreen AMA1-biotinylated RON2 peptide binding; Potency, µM (titrated, usually from 58.2 µM), for inactives: top-dose activity change, negative = inhibition, most hits filed as inhibitors; hit rate 0.2% among 360,000; AID 720542; active means well fitted inhibition curve with a large enough effect; inconclusive means small, poorly fitted or top-dose-only effect; inactive means no such curve, though single readings can be large or run the other way;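 further: potency means the concentration at half of the fitted maximal effect; 0% = vehicle wells and -100% = peptide control; nearly all actives have a fitted effect of over 45% in size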
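AMA1 (3D7) with his tag at 25 nM final met compounds first, then biotinylated RON2 peptide at 25 nM; detection used donor plus acceptor beads, 10 µg/mL apiece, read by AlphaScreen after 30 min at room temperature.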
Lassa entry inh: blocks Lassa virus binding to or entry into cells. Potency, µM (titrated, usually from 37.9 µM), for inactives: at the highest dose activity change, negative = inhibition, usual class: inhibitors. Lassa virus pseudotype entry inhibition, cell reporter. hit rate 1.2% among 300,000; calls by dose curve; tested in HEK293 cells; further: potency means the concentration at half of the fitted maximal effect; on the % scale 0 is the no-effect control and ±100 the full control effect; nearly all actives have a fitted effect of over 50% in size
MARV entry inh: Marburg virus entry inhibition; Marburg virus pseudotyped entry inhibition, cell reporter; Potency, µM (doses to about 37.8 µM), without a hit: top-dose activity change, negative = inhibition, usual class: inhibitors; hit rate 1.8% among 300,000; AID 540276; calls by dose curve; tested in HEK293 cells; further: potency means the concentration at half of the fitted maximal effect; on the % scale 0 is the no-effect control and ±100 the full control effect
Shiga inhibitor: blocks Shiga toxin action in Vero cells | Vero cells, Shiga toxin protein synthesis inhibition reporter | inhibition, % at 38.7 µM | hit rate 9.2% among 290,000; in the data active means inhibition mostly above about 28%, no sharp cut-off; inactive means mostly below about 43%; further: 0% is about no effect
Cycloheximide cs: counter-screen for Shiga toxin inhibitors: cycloheximide protein synthesis inhibition | hit rate 12% among 300,000 | max response, % | cell reporter, cycloheximide protein synthesis inhibition counterscreen; in the data active means max response mostly above about 13%, no sharp cut-off; inactive means mostly below about 14%; further: read at 38.3 µM for the half of the compounds with a filed dose; 0% is about no effect
The depositor's hits bear a star; ? = inconclusive; · = no result shown; [ ] = dose if it differs, or a comment. Many of the other results were omitted from the sample, so hits are more common in it than they were.

SMILES	AMA1-RON2 inh	Lassa entry inh	MARV entry inh	Shiga inhibitor	Cycloheximide cs
Cn1cccc1C(=O)NNC(=O)COc1ccccc1F	-1%	27%[46.1 µM]	0%[46.1 µM]	86*	33*
CCCN(CC(=O)Nc1ccccc1OC)CC(=O)c1c(N)n(Cc2ccccc2)c(=O)n(C)c1=O	6%	·	·	·	·
COC(=O)N/N=C/c1cn(Cc2ccc(Cl)cc2Cl)c2ccccc12	4%	?	13µM*	-15	-5
COc1ccc(/C=C2\SC(N)=NC2=O)cc1Br	3%	-24%	15%	·	19*
CC(=O)c1c(C)[nH]c(C(=O)CSc2nnc(C)s2)c1C	18%	10%	-1%[46.1 µM]	92*	44*
CCO[C@@H]1OC(C(=O)NC2CC2)=C[C@H](c2c[nH]c3ccccc23)[C@H]1CCCO	-3%	·	·	52*	11
O=C(N/N=C/c1cccnc1)c1ccc2c(c1)OCO2	39%	·	·	55*	38*
O=C(c1ccc2c(c1)N(Cc1ccc(Cl)cc1)C(=O)c1ccccc1S2=O)N1CCN(c2ccccc2F)CC1 (stereo not given)	·	?	16%[46.1 µM]	·	·
COC(=O)c1cccc(NC2=NS(=O)(=O)c3ccccc32)c1	·	20%[46.1 µM]	·	·	·
COc1ccc(/C(N)=N/OC(=O)c2ccco2)cc1OC	-4%	17%	?	113*	39*
COc1ccc2nc(/C=N/NC(=O)CCNC(=O)OC(C)(C)C)ccc2c1	44%	-6%	2%	62*	35*
c1ccc(-c2nc(C3CCCCC3)no2)cc1	-16%	?	7%	45*	28*
Cc1cc(CNC(=O)Nc2ccc3c(c2)OCO3)nn1C	13%	17%	?	61*	27*
CCOC(=O)C1=C(CN2CCN(c3cccc(OC)c3)CC2)NC(=O)NC1c1ccc(OC)cc1 (stereo not given)	·	-13%[46.1 µM]	·	·	·
Cc1ccc(-c2csc(NC(=O)Cc3ccc(F)cc3)n2)o1	-8%	-5%	3%[46.1 µM]	37	15*
O=C(NCc1ccco1)C(c1ccccc1)N(Cc1cccnc1)C(=O)Cn1nnc2ccccc21 (stereo not given)	-9%	1%	9%[46.1 µM]	-4	-5
C/C(CC(=O)NC12CC3CC(CC(C3)C1)C2)=N\NC(=O)c1ccc(F)cc1	138%	-29%	-19%[46.1 µM]	34	13
CS(=O)(=O)Nc1cccc(-c2cnc3ccccc3n2)c1	1%	-55%[46.1 µM]	?	85*	37*
O=c1c2[nH]c3ccc(F)cc3c2nc2n1CCCS2	2%	1%	-1%	54*	25*
CCCc1nc(SCC(=O)N2CCC(Cc3ccccc3)CC2)c2c(=O)n(C)c(=O)n(C)c2n1	-9%	·	-1%	-1	-1
COc1ccc(OCc2nc3ccccc3n2C(C)C)cc1	-19%	-5%	?	14	9
Cc1cccc(NC(=O)c2cnc3n(c2=O)CCS3)c1	-5%	?	-8%	17*	21*
O=C(Nc1cccc(C2OCCCO2)c1)c1cccs1	-4%	5%	?	34	9
Cn1c(O)c(C=NCC2CCNCC2)c(=O)n(C)c1=O	·	·	·	1	-3
Cc1cc(C)c(S(=O)(=O)NCCc2sc3nc(-c4ccc(F)cc4)nn3c2C)c(C)c1	·	24%[46.1 µM]	·	·	·
SMILES	AMA1-RON2 inh	Lassa entry inh	MARV entry inh	Shiga inhibitor	Cycloheximide cs
O=C(c1ccc(F)cc1F)N1CCCC(c2nc(-c3ccc(F)cc3)no2)C1 (stereo not given)	-8%	?	-29%[46.1 µM]	14	17*
CC(=O)Nc1ccc(NC(=O)c2ccc(C)c(S(=O)(=O)Nc3cccc(C)c3)c2)cc1	-1%	-1%[46.1 µM]	6.3µM*	6	-2
CN1CCC(Oc2ccccc2Sc2ccc(C(F)(F)F)cc2)CC1	0%	12µM*	?	-17	-7
CCCOc1ccc(-c2nc(N3CCN(C)CC3)c3ccccc3n2)cc1	-13%	·	·	61*	33*
Cc1cccc(C(=O)NCCNC(=O)c2cccc(C)c2)c1	-8%	?	-41%	-10	-1
O=C(N/N=C/c1ccccc1OC(=O)N1CCOCC1)c1cccs1	60%	11%	18%[46.1 µM]	47	35*
CS(=O)(=O)Nc1ccc(C2=NN(S(C)(=O)=O)C(c3ccccc3)C2)cc1 (stereo not given)	-21%	7%	1%	42*	20
O=C(O)c1cnc2ccccc2n1	8%	-15%	-35%	-16	-4
CCOc1ccc(NC(=O)CSC2=Nc3ccccc3C3=NC(CC(=O)NCc4cccs4)C(=O)N23)cc1 (stereo not given)	·	8%[46.1 µM]	·	·	·
C=CCCCN1C=C(C(=O)OCC)C(c2ccccc2)NC1=O (stereo not given)	·	·	-11%[14.2 µM]	·	·
Cc1cc(SCc2ccc(Cl)c(Cl)c2)nc(=O)[nH]1	-6%	·	·	17	28*
Cc1cccc2c3c(ccc12)C1=C(C(=O)C3=O)[C@@H](C)CO1	·	·	·	19	29
CC(C)(C)C(=O)NC(=S)NCCc1ccccc1	0%	19%	?	90*	39*
Cc1nn(C)cc1/C=N\NC(=O)Cc1ccc([N+](=O)[O-])cc1	24%	-12%	12%	38	1
COc1ccc(C)cc1NC1(c2ccccc2)C(=O)c2ccccc2C1=O	·	4%[46.1 µM]	·	·	·
COc1ccc(-c2cc(=O)c3ccccc3[nH]2)cc1	-5%	6%	-8%	7	18
COc1ccc(CC(=O)Nc2nc(-c3ccccc3)c(C(C)=O)s2)cc1OC	-22%	?	11µM*	17	-2
Cc1ccc(C)c(NC(=S)Nc2ncccc2C)c1	28%	?	-16%[46.1 µM]	134*	36*
CCc1ccccc1NC(=O)CN1CCCN(Cc2cc(C)ccc2C)S1(=O)=O	·	-2%[46.1 µM]	·	·	·
Cc1ccccc1-c1cc2nc(NCc3ccccc3)n(C)c(=O)c2s1	0%	·	·	·	·
O=C(Nc1ccc(F)cc1F)c1ccc2c(O)c(S(=O)(=O)c3ccc(Cl)cc3)c(=O)[nH]c2c1	·	-3%[46.1 µM]	·	·	·
CCOC(=O)Cn1c2ccccc2c2nc3ccccc3nc21	3%	8%	1%[46.1 µM]	28	12*
O=C(Cn1cc2c(n1)CCCC2)N1CCCc2ccccc21	4%	·	·	76*	18*
CCOC(=O)[C@@]1([C@@H](NC(=O)OC)c2ccccc2)CCCC1=O	·	·	12%[14.2 µM]	·	·
COc1cccc2sc(N(C)c3ccccc3)nc12	12%	?	?	86	61*
SMILES	AMA1-RON2 inh	Lassa entry inh	MARV entry inh	Shiga inhibitor	Cycloheximide cs
CC(C)OCCCNc1ncnc2c1nc1n2CCCC1	2%	?	15%	29	18*
O=C(CN1c2ccccc2S(=O)(=O)c2ccccc21)NCc1ccc(F)cc1	-2%	·	·	-3	-5
CCN(C/C=C/C#CC(C)(C)C)Cc1cccc(OCc2cc(-c3ccsc3)cs2)c1	·	·	·	30*	26
Cc1cc(C(=O)Nc2cccc(C)c2C)n(-c2ccccc2)n1	-3%	?	15%[46.1 µM]	51*	24*
CCOc1cc(/C=C2/SC(=S)NC2=O)ccc1OC(=O)c1ccco1	15%	11%	0%[46.1 µM]	44	12*
O=C(CN1CCc2ccccc2C1)c1cccs1	-14%	16%	?	82*	49*
CCC(=O)c1c[nH]c(C(=O)NCCc2ccccn2)c1	7%	0%	-26%[46.1 µM]	42	26*
S=C(Nc1ccc(Cl)cc1)Nc1ccc2cn[nH]c2c1	26%	·	·	20	8
